{"source": "PubChem BioAssay (NCI)", "note": "Where “and” joins values, the source holds several entries; their conditions need not be identical. Equal entries are not always repeated. This is part of a sample that, as a whole, favours compounds with a hit. Of some 83,000 tested, about 20% had one in any assay.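 Percent growth is the endpoint: 0 to 100 indicates growth inhibition (40 means 60% inhibition), 0 means no net growth, and negative values indicate cell death.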 Calls of active or inactive are those of the source. Rule for the calls: active = growth percent below 10; inactive = the rest.", "data": [{"tested_on": "CCRF-CEM leukemia", "experiment": "NCI-60 one-dose screen, 48 h (100 = growth as untreated, 0 = no growth, -100 = all killed)", "conditions": "10 µM unless noted", "values": [{"smiles": "CCc1cccc2c3c(sc12)C(c1ccc(F)cc1)C(C#N)=C(/N=C/c1ccc(Cl)cc1)O3", "note": "(stereo not given)", "growth": "20.7% (inactive)"}, {"smiles": "Cc1ccc2c(n1)C(=O)C(Cl)=C(Nc1ccc(C(=O)OC(C)(C)C)cc1)C2=O", "growth": "-23.2% [9.25 µM] (active)"}, {"smiles": "Clc1ccc2[nH]cc(-c3cncn3CCc3ccc4c(c3)OCO4)c2c1", "growth": "64.2% (inactive)"}, {"smiles": "CCCCCCCCCC(=O)NC(C)(C)C(=O)N1CCC[C@H]1C(=O)N[C@@H](CC(C)C)C(=O)N[C@@](C)(CC)C(=O)N[C@@H](CCC(N)=O)C(=O)N[C@H](CCC(N)=O)C(=O)NC(C)(C)C(=O)NC(C)(C)C(=O)N[C@@H](CCC(N)=O)C(=O)N[C@H](CC(C)C)C(=O)N[C@H](CO)CC(C)C", "growth": "-72% (active) and -39.7% (active)"}, {"smiles": "C=C1CCc2nc(SCC(=O)O)ccc2N1", "growth": "96.9% (inactive)"}, {"smiles": "CC[C@]12C=CCN3CC[C@@]4(c5ccc(OC)cc5N(C)[C@H]4[C@@](O)(C(=O)OC)[C@@H]1OC(=O)CCN1CCc4ccccc4C1)[C@@H]32", "growth": "82.6% (inactive)"}, {"smiles": "CCOC(=O)c1cccnc1Nc1ccc(NC(=O)Nc2ccc(Cl)c(C(F)(F)F)c2)cc1", "growth": "29.5% (inactive)"}, {"smiles": "Cc1ccc(S(=O)(=O)NCCCNc2nccc(-c3[nH]c(-c4ccccc4)nc3-c3ccc(F)c(O)c3)n2)cc1", "growth": "39.7% (inactive)"}, {"smiles": "O=C(CSc1nnc(-c2ccc(Cl)cc2)n1-c1ccccc1)Nc1ccc(Cl)cc1", "growth": "53.9% (inactive)"}, {"smiles": "Cc1ccc2c(n1)C(=O)C(Cl)=C(Nc1ccc(C(F)(F)F)cc1)C2=O", "growth": "2.47% (active)"}, {"smiles": "CC(=O)C1=C(C)NC(NNc2ccccc2)=NC1c1ccc([N+](=O)[O-])cc1", "note": "(stereo not given)", "growth": "89.7% (inactive)"}, {"smiles": "NC(N)=NS(=O)(=O)c1ccc(N=Nc2c(N)nn(-c3ccc([N+](=O)[O-])cc3[N+](=O)[O-])c2N)cc1", "growth": "97.7% (inactive)"}, {"smiles": "NCCNC(=O)c1cccc(COc2ccccc2NC(=O)c2cc(Br)c(Br)[nH]2)c1", "growth": "17.9% (inactive)"}, {"smiles": "COC(=O)CCCNCCCn1ccc2cc(NCc3cccc(-c4ccccc4)c3C)ccc21", "growth": "33.8% (inactive)"}, {"smiles": "O=C(CCCCCCN1CC(=O)N2[C@@H](c3ccccc3Br)c3[nH]c4ccccc4c3C[C@H]2C1=O)NO", "growth": "17.7% (inactive)"}, {"smiles": "CCCCOc1ccc(S(=O)(=O)N2CCN(c3nc(C)cc(N4CCOCC4)n3)CC2)cc1", "growth": "60.3% (inactive)"}, {"smiles": "NS(=O)(=O)c1ccc(CCn2c(-c3ccc(C(=O)O)cc3)nc(-c3ccccc3)c2-c2ccccc2)cc1", "growth": "104% (inactive)"}, {"smiles": "N#C/C(=N\\Nc1ccc(F)cc1)C(=O)Nc1cc(-c2ccccc2)nn1-c1ccccc1", "growth": "15.7% (inactive)"}, {"smiles": "Cn1c2nc3ccccc3c-2cc2ccccc21", "growth": "50.8% (inactive)"}, {"smiles": "NS(=O)(=O)c1nnc(/N=C/c2c(O)[nH]c3ccccc23)s1", "growth": "106% (inactive)"}, {"smiles": "NC(=O)c1c(NC(=O)c2ccc(C(F)(F)F)cc2)sc2c1CCC(=O)C2", "growth": "-4.99% (active)"}, {"smiles": "O=C(N/N=C\\c1ccc([N+](=O)[O-])cc1)c1ccc2nc(-c3ccc(Br)cc3)[nH]c2c1", "growth": "10.6% (inactive)"}, {"smiles": "C#CCN(C)CCCOc1ccc(NC(=O)CCCCCCC(=O)NO)cc1Cl", "growth": "15.5% (inactive)"}, {"smiles": "Fc1cc(F)cc(NNC(=S)c2ccccc2)c1", "growth": "24.2% (inactive)"}, {"smiles": "Fc1ccc(-c2cn3c(-c4c[nH]c5ccc(Br)cc45)csc3n2)cc1", "growth": "70.3% (inactive)"}, {"smiles": "CC[C@]12C=CCN3CC[C@]4(C(=C(C(=O)OC)C1)Nc1cc5c(cc14)[C@@H]1[C@H](O5)[C@@H](O)[C@@]4(CC)CC(C(=O)OC)=C5Nc6cc(O)ccc6[C@@]56CCN1C46)C32", "note": "(stereo not given in full)", "growth": "6.81% (active)"}, {"smiles": "Cc1cc(C)cc(NC2=C(Cl)C(=O)c3nc(C)ccc3C2=O)c1", "growth": "7.91% (active)"}, {"smiles": "COc1ccc2c(c1)c(-c1nn3cc(-c4ccncc4)nc3s1)cn2C", "growth": "43.9% (inactive)"}, {"smiles": "COC(=O)N1CCN(CCNCc2ccc(NC(=O)c3ccc(C)c(C#Cc4cnc5cccnn45)c3)cc2C(F)(F)F)CC1", "growth": "10.8% (inactive)"}, {"smiles": "CC(C)(O)c1cncc(-c2ccc3ncc(C#N)c(N4CCc5cc(F)c(Cl)cc54)c3c2)c1", "growth": "20.5% (inactive)"}, {"smiles": "O=C(/C=C/c1ccc(F)cc1)Nc1cccc2cccnc12", "growth": "105% (inactive)"}, {"smiles": "C#CCN(C)CCCOc1ccc(NCc2ccc(C(=O)NO)cc2)cc1Cl", "growth": "13.7% (inactive)"}, {"smiles": "COCCOc1ccc2ncc(C#Cc3cncc(C(=O)Nc4ccc(CN5CCN(C)CC5)c(C(F)(F)F)c4)c3)n2n1", "growth": "11.7% (inactive)"}, {"smiles": "CC(C)NC(=O)c1cc(-c2ccc(NC(=O)Nc3ccc(F)cc3)cc2)nc2cccnc12", "growth": "112% (inactive)"}, {"smiles": "O=C1c2ccccc2C23C(=C(c4cncnc4)c4ccccc42)CCCN13", "note": "(stereo not given)", "growth": "102% (inactive)"}, {"smiles": "N#Cc1cccc(-c2cc(-c3ccc4c(c3)OCCO4)[nH]n2)c1", "growth": "14.2% (inactive)"}, {"smiles": "CCC(=C(c1ccc(OCCN(C)C)cc1)c1ccc(OCCN(C)C)cc1)c1ccc(Cl)cc1", "growth": "-50.8% (active)"}, {"smiles": "COc1ccccc1/C=C1\\Oc2ccc(O)c(O)c2C1=O", "growth": "75.5% (inactive)"}, {"smiles": "CN1CCN(c2ccc(Nc3nc(NCCCNS(=O)(=O)c4ccccc4)c4sccc4n3)cc2)CC1", "growth": "37.9% (inactive)"}, {"smiles": "Nc1nc(=O)n([C@H]2C[C@H](O)[C@@H](CO)O2)cc1C=O", "growth": "57.7% (inactive)"}]}]}
